Bioassay records from PubChem.
USP7 block: human USP7 deubiquitinase inhibition; actives 0.3% (n = 47,000); Q93009; purified USP7, Ub-rhodamine cleavage fluorescence; inhibition, % at 20 µM
Target sequence (Q93009 whole entry, looked up): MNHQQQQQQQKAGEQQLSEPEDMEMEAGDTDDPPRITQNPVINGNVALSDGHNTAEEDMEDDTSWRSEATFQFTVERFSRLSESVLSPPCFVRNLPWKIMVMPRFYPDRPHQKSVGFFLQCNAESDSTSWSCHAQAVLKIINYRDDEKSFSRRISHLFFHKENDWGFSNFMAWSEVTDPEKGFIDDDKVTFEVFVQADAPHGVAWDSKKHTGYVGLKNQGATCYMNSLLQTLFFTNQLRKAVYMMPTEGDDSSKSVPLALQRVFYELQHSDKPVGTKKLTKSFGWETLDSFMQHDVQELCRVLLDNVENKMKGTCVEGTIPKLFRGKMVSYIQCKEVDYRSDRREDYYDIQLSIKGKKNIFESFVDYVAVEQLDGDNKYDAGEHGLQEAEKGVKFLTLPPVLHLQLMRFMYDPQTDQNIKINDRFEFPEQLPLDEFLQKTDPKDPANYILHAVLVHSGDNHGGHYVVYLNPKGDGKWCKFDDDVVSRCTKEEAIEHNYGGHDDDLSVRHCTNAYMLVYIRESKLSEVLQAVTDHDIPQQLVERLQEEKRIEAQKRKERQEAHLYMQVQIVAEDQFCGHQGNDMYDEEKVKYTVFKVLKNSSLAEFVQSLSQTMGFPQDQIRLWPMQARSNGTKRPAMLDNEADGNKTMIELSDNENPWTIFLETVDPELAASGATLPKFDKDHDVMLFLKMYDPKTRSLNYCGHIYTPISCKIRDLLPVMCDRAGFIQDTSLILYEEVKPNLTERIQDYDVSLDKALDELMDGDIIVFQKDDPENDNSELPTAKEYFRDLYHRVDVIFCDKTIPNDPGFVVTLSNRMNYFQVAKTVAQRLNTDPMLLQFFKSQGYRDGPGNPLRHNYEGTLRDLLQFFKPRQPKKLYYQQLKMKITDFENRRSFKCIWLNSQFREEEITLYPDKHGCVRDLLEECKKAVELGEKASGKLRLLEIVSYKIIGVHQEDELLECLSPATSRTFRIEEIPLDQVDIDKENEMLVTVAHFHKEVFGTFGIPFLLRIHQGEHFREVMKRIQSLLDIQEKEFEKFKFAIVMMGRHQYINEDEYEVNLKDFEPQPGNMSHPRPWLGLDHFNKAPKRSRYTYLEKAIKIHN
UCHL1 inh: human UCHL1 deubiquitinase inhibition | AID 1645859 | purified UCHL1, Ub-rhodamine cleavage fluorescence | actives 0.2% (n = 47,000) | inhibition, % at 20 µM | P09936
USP8 inh: blocks human USP8 ubiquitin-rhodamine cleavage; P40818; purified USP8, Ub-rhodamine cleavage fluorescence, 30 min; inhibition, % at 20 µM; actives 4.2% (n = 47,000)
USP10 inh: inhibitors of human USP10 deubiquitinase; Q14694; purified USP10, Ub-rhodamine fluorescence, 60 min; inhibition, % at 20 µM; actives 1.1% (n = 47,000)
The depositor's hits bear a star. This is a sample that favours compounds with a hit; in the whole collection about 4.6% have one here. Rule as the data show it: active = inhibition above about 30%; inactive = the rest.

SMILES | USP7 block | UCHL1 inh | USP8 inh | USP10 inh
CC1CCCCN1Cc1nc2ccc([N+](=O)[O-])cc2c(=O)n1-c1ccccc1F (centres undefined) | -53.9 | -12.3 | -155.2 | -10.8
Cn1c(=O)c2ncnnc2n(C)c1=O | -68.1 | 50.5* | 98.2* | 88.9*
C=C/C(C)=C/[C@H](C)C(=O)C[C@H](O)CC1CC(=O)NC(=O)C1 | 4.3 | 0.0 | -29.9 | -10.1
O=c1c2ccccc2nc(CSc2cccc(Cl)c2Cl)n1-c1ccccc1 | 0.2 | -2.4 | 30.4* | 21.3
O=C1CSC(c2ccc(Cl)cc2)c2c(n(C3CCCC3)[nH]c2=O)N1 (centres undefined) | 7.3 | 0.8 | 25.2 | 11.8
CC(C)=CCCC1(C)C=Cc2c(O)c3c(c(CC=C(C)C)c2O1)O[C@]12C(=C[C@@H]4CC1C(C)(C)O[C@@]2(C/C=C(/C)C(=O)O)C4=O)C3=O (some centres undefined) | 84.5* | 64.4* | 70.2* | 75.2*
C[C@@H]1N[C@@H]2CCCCCCCC(=O)O[C@H]3CC[C@@H](CCCCCCCC(=O)O[C@H]1CC2)N[C@H]3C | 0.1 | -1.8 | 2.0 | 0.2
CCCCCC(O)c1c(O)cc2c(c1O)C(=O)c1c(O)cc(O)cc1C2=O (centres undefined) | -103.9 | 6.0 | -16.1 | 33.2*
O=C(c1cc(Cl)c(Cl)[nH]1)c1cc(Cl)cc(Cl)c1O | -10.4 | -2.6 | 7.7 | 39.9*
Cc1ccccc1SCc1nc2ccccc2c(=O)n1-c1cccc(C(F)(F)F)c1 | -13.8 | 9.3 | 18.5 | 7.2
N#Cc1ccc(COC(=O)C(O)(c2ccccc2)c2ccccc2)cc1 | -105.5 | 5.9 | 5.0 | 6.1
CC1OC(OC2/C=C/C=C/C=C/C=C/CC/C=C\C=C\[C@H](C)[C@@H](O)[C@H](C)[C@@H](C)OC(=O)C[C@H](O)C[C@H](O)C[C@H](O)CC[C@@H](O)[C@H](O)C[C@]3(O)C[C@@H](O)[C@@H](C(=O)O)[C@@H](C2)O3)C(O)C(N)C1O (some centres undefined) | -59.2 | -67.9 | -309.7 | -9.5
O=C(CN1CC=C(c2ccccc2)CC1)Nc1ccc2c(c1)OCO2 | 2.7 | 1.8 | 8.2 | -2.4
CC(C)C1OC(=O)C(Cc2ccccc2)N(C)C(=O)C(C(C)C)OC(=O)C(Cc2ccccc2)N(C)C(=O)C(C(C)C)OC(=O)C(Cc2ccccc2)N(C)C1=O (centres undefined) | 0.7 | 0.5 | 3.9 | 4.7
Cc1ccc2nc(COC(=O)C(O)(c3ccccc3)c3ccccc3)cc(=O)n2c1 | -14.7 | 2.4 | 40.1* | -1.9
CC(C)=CCC[C@H](C(=O)O)[C@@H]1CC[C@]2(C)C3=C(CC[C@@]12C)[C@@]1(C)CCC(=O)C(C)(C)C1CC3 (some centres undefined) | 5.8 | -0.3 | 12.6 | 38.3*
O=C1CSC(c2ccc(F)cc2)c2c(n(C3CCCCCC3)[nH]c2=O)N1 (centres undefined) | 21.6 | 3.9 | 83.3* | 11.1
Oc1ccc2cc(Br)ccc2c1CN1CC=C(c2ccccc2)CC1 | 1.8 | 0.7 | 43.5* | 2.1
CN(C)[C@@H]1C(=O)C(C(N)=O)=C(O)[C@@]2(O)C(=O)C3=C(O)c4c(O)cccc4[C@@](C)(O)[C@H]3C[C@@H]12 | -73.9 | 20.7 | -0.3 | -2.7
FC(F)(F)c1cccc(C(OCCN2CCCC2)c2ccccc2)c1 (centres undefined) | -33.0 | -4.9 | -3.4 | -3.2
CC[C@@H]1[C@@H](C)O[C@@](O)([C@@H](C)[C@H](O)[C@H](C)[C@H]2OC(=O)/C=C/C=C/[C@H](C)[C@@H]([C@@H](C)[C@@H](O)[C@H](C)[C@@]3(O)C[C@@H](O[C@H]4C[C@H](O)[C@H](O)[C@H](C)O4)[C@H](CC)[C@@H](C)O3)OC(=O)/C=C/C=C/[C@@H]2C)C[C@H]1O[C@H]1C[C@H](O)[C@H](O)[C@H](C)O1 | 50.9* | 13.2 | -14.8 | 1.2
c1ccc([C@H]2CCN[C@@H]3CCCCN(Cc4cccnc4)[C@H]23)cc1 | -3.3 | -1.9 | 17.9 | -5.2
CCN(CC)C(=O)C1=NOC2(CCCNC2)C1 (centres undefined) | 2.1 | -2.5 | -179.7 | 1.5
COc1ccccc1-c1cc([C@H]2CN3CC[C@H]2C[C@@H]3CN)n(C)n1 | -46.5 | -65.8 | 54.2* | -8.7
COc1ccc2c(c1O)-c1c(O)c(OC)cc3c1C(C2)N(C)CC3 (centres undefined) | -142.2 | -162.6 | -344.0 | -9.7
Cc1cccc(COc2ccc(C3SCC(=O)Nc4n[nH]c(C)c43)cc2)c1 (centres undefined) | -23.6 | 8.1 | 85.5* | 6.8
CN(C)[C@@H]1C(=O)C(C(N)=O)=C(O)[C@@]2(O)C(=O)C3=C(O)c4c(O)cccc4[C@@](C)(O)C3[C@H](O)[C@@H]12 (some centres undefined) | 89.1* | 89.5* | 50.5* | 61.6*
CCC(CC)n1[nH]c(=O)c2c1NC(=O)CSC2c1ccc2c(c1)OCO2 (centres undefined) | 9.9 | -0.7 | 43.4* | 5.2
